# Reference: PubChem BioAssay
# Results filed as inconclusive are left out. For some of these results: Measured potencies and affinities stand elsewhere. Calls of active or inactive are those of the source. Unless noted, the rule behind the calls is not given here.
# Assays:
# [1] = target: Cell division control protein 42 homolog (Homo sapiens) (UniProt P60953); experiment: inhibition of fluorescent GTP binding to constitutively active Cdc42 – biochemical, multiplex bead flow cytometry, Bodipy-FL-GTP, dose response (AID 1333;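 active = fitted half-maximal concentration within the tested dose range, moderate curve steepness, a statistically real signal drop, and little compound fluorescence or tag-binding interference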)
# Chain of Cell division control protein 42 homolog (Homo sapiens) (P60953 whole entry, looked up): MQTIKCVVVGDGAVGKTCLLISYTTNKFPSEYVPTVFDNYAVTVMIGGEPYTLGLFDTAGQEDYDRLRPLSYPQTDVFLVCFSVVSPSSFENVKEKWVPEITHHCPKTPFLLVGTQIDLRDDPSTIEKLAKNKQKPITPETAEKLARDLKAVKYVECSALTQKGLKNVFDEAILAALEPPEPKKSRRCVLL
# [2] = target: Cell division control protein 42 homolog (Homo sapiens) (UniProt P60953); experiment: inhibition of fluorescent GTP binding to wildtype Cdc42 – biochemical, multiplex bead flow cytometry, Bodipy-FL-GTP, dose response (AID 1334;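 active = fitted half-maximal concentration within the tested range, moderate curve steepness, significant signal drop, and little compound fluorescence or bead-linkage interference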); conditions: bead-based flow cytometry, Bodipy-FL-GTP binding to GST-Cdc42; at 100 µM (top of the series) unless noted
# [3] = target: GTPase HRas (Homo sapiens) (UniProt P01112); experiment: Ras wt fluorescent GTP loading blockade – biochemical, wildtype, multiplex bead flow cytometry, dose response (AID 1335;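 active = fitted half-maximal concentration within 10 nM to 100 µM, steepness 0.5 to 2, significant signal drop, low assay interference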); conditions: bead-based flow cytometry, Bodipy-GTP binding to GST-Ras; at 100 µM (top of the series) unless noted
# Chain of GTPase HRas (Homo sapiens) (P01112 whole entry, looked up): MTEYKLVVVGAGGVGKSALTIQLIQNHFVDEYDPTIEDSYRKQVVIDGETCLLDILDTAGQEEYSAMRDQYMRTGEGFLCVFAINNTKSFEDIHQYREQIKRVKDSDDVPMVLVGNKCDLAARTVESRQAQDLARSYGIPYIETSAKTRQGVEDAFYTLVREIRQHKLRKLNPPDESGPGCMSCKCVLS
# [4] = system: Ras-related protein Rab-7a (dog), GTP binding; experiment: blockers of fluorescent GTP binding to Rab7 – biochemical, wildtype, multiplex bead flow cytometry, dose response (AID 1336)
# [5] = target: GTPase HRas (Homo sapiens) (UniProt P01112); experiment: blockade of GTP loading onto mutant Ras – biochemical, activated mutant, multiplex bead flow cytometry, dose response (AID 1341;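 active = dose-response curve with midpoint inside the tested range, moderate steepness, significant amplitude and little compound fluorescence or bead-attachment interference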;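 note: GST-tagged constitutively activated Ras mutant immobilized on beads and multiplexed with other GTPases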)
# [6] = target: Ras-related C3 botulinum toxin substrate 1 (Homo sapiens) (UniProt P63000); experiment: inhibition of wildtype Rac1 nucleotide loading – biochemical, multiplex bead flow cytometry, dose response (AID 1340;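 active = dose curve with midpoint inside tested range, moderate steepness, plateau gap beyond fit error, low compound glow and bead-link interference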); conditions: GST-Rac1 beads, Bodipy-FL-GTP binding; at 100 µM (top of the series) unless noted
# [7] = rapamycin-like changes in RPL19A-GFP expression – cell-based, S. cerevisiae, multiplex flow cytometry, primary screen (AID 1862; in the data active = percent of DMSO control GFP below about 86%;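 note: lower values mimic rapamycin by blocking the RPL19A rise seen in DMSO cells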); conditions: S. cerevisiae RPL19A-GFP strain, flow cytometry fluorescence, 3 h; at 10 µM; stronger effect = lower value
# [8] = TOR pathway GLN3 branch reporter MEP2-GFP changes – S. cerevisiae, multiplex flow cytometry, primary screen (AID 1867;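 active = GFP response, as percent of the DMSO control, above the screen-wide mean plus 3 SD, about 139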;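 note: median GFP channel fluorescence of barcode-gated MEP2-GFP cells measured by flow cytometry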); conditions: S. cerevisiae MEP2-GFP strain, 3 h, at 10 µM, stronger effect = higher value, 100% means same as DMSO wells
# [9] = TOR pathway RTG branch CIT2 reporter changes – S. cerevisiae, GFP fusion, multiplex flow cytometry, primary screen (AID 1870;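 active = percent response above a set limit, the screen-wide mean plus 3 SD, cut at about 130% in these data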;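 note: barcoded CIT2-GFP strain pooled with four other GFP strains with rapamycin as positive control; median GFP fluorescence per well over plate mean of DMSO wells so 100% = DMSO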); conditions: S. cerevisiae CIT2-GFP expression, 3 h, at 10 µM, stronger effect = higher value
# [10] = TOR pathway LAP4-GFP level changes – S. cerevisiae, multiplex flow cytometry, primary screen (AID 1873;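 active = GFP signal, as percent of the solvent control, above the screen mean plus 3 SD, about 149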); conditions: S. cerevisiae LAP4-GFP expression, 3 h, at 10 µM, stronger effect = higher value
# [11] = yeast AGP1-GFP level changes, GLN3 branch – cell-based, multiplex flow cytometry, S. cerevisiae, primary screen (AID 1887;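 active = GFP signal above the screen-wide mean plus 3 SD, that is over about 124.5% of the solvent control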;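 note: AGP1-GFP fusion strain of S. cerevisiae within a five-strain barcoded multiplex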); conditions: 3 h, at 10 µM, stronger effect = higher value
# [12] = reduced mouse 2C T cell binding to pMHC/ICAM-1 vesicles – MLPCN validation set, flow cytometry, LFA-1/ICAM-1 modulator project, pilot screen (AID 2523;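 active = response below a set limit, under 55% cells CD8-positive and vesicle-bound, and CD8 cells' 90th-percentile brightness under 279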;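 for vesicle binding response: mean PE anti-B7-1 fluorescence of CD8+ cells relative to row control; 100% = QL9-loaded vesicles with DMSO vehicle in the same plate row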); conditions: 2C mouse CD8+ T cells, at 7 µM, stronger effect = lower value; double positive events: measured here: CD8+/vesicle+ event percentage
# [13] = target: Integrin beta-1 (Homo sapiens) + Integrin alpha-4 (Homo sapiens) (UniProt P13612+P05556); experiment: alpha4beta1 integrin LIBS antibody binding reduction – U937 cells, HUTS-21 mAb, flow cytometry, validation set, VLA-4 allosteric modulator project, pilot screen (AID 2674;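 active = inhibition above 50%, about 3 SD of the validation set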;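 note: antibody binding induced by the VLA-4 ligand LDV present at three times its Kd; 0% = LDV ligand with antibody and no compound and 100% = antibody without LDV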); conditions: HUTS-21 LIBS mAb binding, at 6.7 µM, stronger effect = higher value, binding induced by LDV ligand
# [14] = calorie-restriction mimetic ROS inhibitors, yeast – validation compound set, pilot screen (AID 2706;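 active = superoxide response below 65% of plate, a cut near 3 SD across the whole screen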;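 note: yeast exposed to compound for one week at 30 degrees C before staining; 100% = mean of all compound wells on the same plate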); conditions: S. cerevisiae aging, superoxide DHE fluorescence; at 10 µM; stronger effect = lower value
# [15] = target: Beta-adrenergic receptor kinase 1 (Homo sapiens) (UniProt P25098); experiment: GRK2 binders displacing RNA aptamer, biochemical, validation, human GRK2, bead flow cytometry (AID 488806;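 active = aptamer binding inhibition above 30%, about 3 SD of noise from non-fluorescent compounds; inactive = inhibition at or below 30%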); conditions: bead-bound GRK2, FAM-aptamer displacement, at 10 µM, stronger effect = higher value
# Chain of Beta-adrenergic receptor kinase 1 (Homo sapiens) (P25098 whole entry, looked up): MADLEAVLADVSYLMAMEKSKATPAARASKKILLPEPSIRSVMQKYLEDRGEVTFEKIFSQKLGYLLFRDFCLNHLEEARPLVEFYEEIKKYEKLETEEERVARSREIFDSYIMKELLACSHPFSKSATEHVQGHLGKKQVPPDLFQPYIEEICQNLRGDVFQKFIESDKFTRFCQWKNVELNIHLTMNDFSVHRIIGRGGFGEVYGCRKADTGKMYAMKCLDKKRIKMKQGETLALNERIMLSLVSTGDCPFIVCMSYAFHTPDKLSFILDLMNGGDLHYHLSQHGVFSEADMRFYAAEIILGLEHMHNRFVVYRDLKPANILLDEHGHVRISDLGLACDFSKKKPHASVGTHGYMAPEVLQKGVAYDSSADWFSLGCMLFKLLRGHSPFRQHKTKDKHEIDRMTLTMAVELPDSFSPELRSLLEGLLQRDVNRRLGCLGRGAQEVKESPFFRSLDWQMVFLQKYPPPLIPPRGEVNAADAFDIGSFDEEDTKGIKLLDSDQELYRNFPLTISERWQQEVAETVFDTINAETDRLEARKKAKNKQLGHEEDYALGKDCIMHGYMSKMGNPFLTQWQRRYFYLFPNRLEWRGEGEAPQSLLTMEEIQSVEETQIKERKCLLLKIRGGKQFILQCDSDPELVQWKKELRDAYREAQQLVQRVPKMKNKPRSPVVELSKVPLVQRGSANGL
# [16] = target: Beta-2 adrenergic receptor (Homo sapiens) (UniProt P07550); experiment: agonist-induced loss of surface beta2AR – cell-based, FAP fluorogen, flow cytometry, validation set, pilot screen (AID 504459;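 active = percent response above 42, roughly 3 SD of non-fluorescent test compounds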;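 note: agonist-driven loss of surface beta2AR via internalization measured by FAP dye flow cytometry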); conditions: Am2.2-beta2AR cells, at 10 µM, stronger effect = higher value
# Chain of Beta-2 adrenergic receptor (Homo sapiens) (P07550 whole entry, looked up): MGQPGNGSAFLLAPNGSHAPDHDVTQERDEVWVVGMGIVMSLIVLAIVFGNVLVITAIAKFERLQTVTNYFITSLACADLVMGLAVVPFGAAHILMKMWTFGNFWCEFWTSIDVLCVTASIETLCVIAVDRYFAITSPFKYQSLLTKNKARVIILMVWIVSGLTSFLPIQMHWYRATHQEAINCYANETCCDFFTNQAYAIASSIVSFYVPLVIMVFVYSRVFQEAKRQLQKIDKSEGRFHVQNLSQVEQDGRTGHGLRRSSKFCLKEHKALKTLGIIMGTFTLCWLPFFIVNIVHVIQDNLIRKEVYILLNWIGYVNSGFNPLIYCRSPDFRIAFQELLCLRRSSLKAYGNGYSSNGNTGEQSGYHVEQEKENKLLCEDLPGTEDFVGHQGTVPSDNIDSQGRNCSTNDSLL
# [17] = target: AP-2 complex subunit beta (Homo sapiens) (UniProt P63010); experiment: beta-arrestin/AP2 interaction blockers – biochemical, validation set, GST-AP2 beads, flow cytometry, pilot screen (AID 504541;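 active = inhibition above 54%, about 3 SD of non-fluorescent compounds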;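 note: AP2 carries R879A mutation and is captured from E. coli lysate; bead-bound FITC arrestin peptide fluorescence measuring arrestin peptide binding to AP2; 0% = DMSO wells and 100% = excess unlabeled arrestin peptide control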); conditions: FITC arrestin peptide, at 10 µM, stronger effect = higher value, AP2 beta2 appendage fragment, R879A mutant
# Chain of AP-2 complex subunit beta (Homo sapiens) (P63010 whole entry, looked up, the tested form may be a part, one chain of several): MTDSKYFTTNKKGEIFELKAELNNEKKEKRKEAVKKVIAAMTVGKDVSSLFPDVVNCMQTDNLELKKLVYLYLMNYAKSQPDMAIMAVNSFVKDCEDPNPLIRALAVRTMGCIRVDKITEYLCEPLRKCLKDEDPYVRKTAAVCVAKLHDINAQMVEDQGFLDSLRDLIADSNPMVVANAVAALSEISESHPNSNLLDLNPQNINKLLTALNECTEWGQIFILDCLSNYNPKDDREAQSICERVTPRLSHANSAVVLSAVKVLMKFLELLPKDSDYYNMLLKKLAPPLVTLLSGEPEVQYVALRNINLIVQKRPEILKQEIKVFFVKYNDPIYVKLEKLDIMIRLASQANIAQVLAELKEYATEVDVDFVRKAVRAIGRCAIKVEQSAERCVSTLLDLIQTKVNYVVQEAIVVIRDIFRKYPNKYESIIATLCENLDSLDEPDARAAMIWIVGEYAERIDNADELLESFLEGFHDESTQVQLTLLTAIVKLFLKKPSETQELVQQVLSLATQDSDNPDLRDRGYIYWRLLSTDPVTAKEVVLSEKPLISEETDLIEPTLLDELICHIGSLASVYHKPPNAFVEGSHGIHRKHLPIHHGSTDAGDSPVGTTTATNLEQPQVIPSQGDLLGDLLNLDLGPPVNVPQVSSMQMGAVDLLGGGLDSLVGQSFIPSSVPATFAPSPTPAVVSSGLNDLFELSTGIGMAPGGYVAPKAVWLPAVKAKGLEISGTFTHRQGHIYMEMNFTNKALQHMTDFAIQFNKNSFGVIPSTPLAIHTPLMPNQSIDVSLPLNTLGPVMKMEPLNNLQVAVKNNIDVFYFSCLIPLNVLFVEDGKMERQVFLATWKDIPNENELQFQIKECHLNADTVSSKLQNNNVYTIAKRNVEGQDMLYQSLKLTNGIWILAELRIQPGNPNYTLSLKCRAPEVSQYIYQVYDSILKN
# [18] = cytosolic pH regulators acting via V-ATPase – S. cerevisiae, pHLuorin, HTS validation (AID 504600; in the data active = response above about 15%;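 note: plate controls were DMSO for no effect and reference compound for full effect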); conditions: V-ATPase proton transport, at 10 µM, stronger effect = higher value
# [19] = system: anti-desmoglein-3 scFv antibody binding to human DSG3; experiment: blockers of pathogenic pemphigus antibody–desmoglein-3 binding – biochemical, validation compound set, bead-based, flow cytometry, pilot screen (AID 588368;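 active = binding below the plate cutoff, the plate median minus 3 SD, with a reading above zero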;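 note: signal is the median channel fluorescence of bead-bound GFP antibody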); conditions: Protein G beads, DSG3-Fc, scFv-GFP binding, at 10 µM, stronger effect = lower value
# [20] = Nile Red efflux blockade in pump-expressing yeast – validation compound set, multiplex, phenotypic, pilot screen (AID 588506;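 active = efflux inhibition above 0.42, the validation set average plus 4 SD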;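 note: Nile Red retained in cells so higher fluorescence means more efflux inhibition; 0 = negative control wells and 1 = enniatin B 25 µM full block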); conditions: S. cerevisiae pump-expressing triplex, Nile Red efflux flow cytometry; at 10 µM; stronger effect = higher value; the pumps come from Candida albicans
# [21] = target: ATP-binding cassette sub-family B member 6 (Homo sapiens) (UniProt Q9NP58); experiment: blockers of ABCB6-driven porphyrin uptake – K562-ABCB6 cells, flow cytometry, validation set, pilot screen (AID 588550;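 active = inhibition above the screen-wide mean plus 3 SD, about 51%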;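 note: 0% = DMSO wells and 100% = benzethonium chloride 70 µM positive control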); conditions: K562-ABCB6 porphyrin accumulation, 1 h, at 10 µM, stronger effect = higher value
# Chain of ATP-binding cassette sub-family B member 6 (Homo sapiens) (Q9NP58 whole entry, looked up): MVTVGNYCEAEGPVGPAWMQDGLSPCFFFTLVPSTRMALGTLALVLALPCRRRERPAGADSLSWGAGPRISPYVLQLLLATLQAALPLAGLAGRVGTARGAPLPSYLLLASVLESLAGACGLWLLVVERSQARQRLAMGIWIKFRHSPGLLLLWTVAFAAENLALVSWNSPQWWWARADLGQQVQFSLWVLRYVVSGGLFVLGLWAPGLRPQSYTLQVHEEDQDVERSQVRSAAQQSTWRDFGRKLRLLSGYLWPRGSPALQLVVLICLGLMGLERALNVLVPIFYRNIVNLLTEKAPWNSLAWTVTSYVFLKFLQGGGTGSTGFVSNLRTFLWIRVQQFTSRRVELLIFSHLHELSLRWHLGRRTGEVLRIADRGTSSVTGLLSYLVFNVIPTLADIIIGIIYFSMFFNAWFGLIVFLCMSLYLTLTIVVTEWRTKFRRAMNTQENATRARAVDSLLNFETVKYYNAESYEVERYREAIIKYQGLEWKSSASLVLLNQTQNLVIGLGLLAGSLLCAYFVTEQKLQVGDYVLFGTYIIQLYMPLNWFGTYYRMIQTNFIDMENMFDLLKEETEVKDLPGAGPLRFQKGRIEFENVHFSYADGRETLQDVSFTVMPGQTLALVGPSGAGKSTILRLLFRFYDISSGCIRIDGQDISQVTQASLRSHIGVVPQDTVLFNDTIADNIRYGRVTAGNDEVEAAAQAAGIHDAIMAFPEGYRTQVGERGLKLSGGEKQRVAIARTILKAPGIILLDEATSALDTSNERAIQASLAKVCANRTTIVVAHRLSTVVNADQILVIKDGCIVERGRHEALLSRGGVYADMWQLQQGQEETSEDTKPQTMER
# [22] = AML differentiation inducers, ER-HoxA9 marrow cells – cell-based, GFP/MAC1 double positive, flow cytometry, validation set, primary screen (AID 588685;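 active = differentiation response of at least 50%, scaled between solvent and reference control, from cells with both markers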;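 note: compound exposure lasts four days before antibody staining and flow analysis; 0% = DMSO wells and 100% = 5 µM fulvestrant positive control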); conditions: stronger effect = higher value, normalized: vehicle 0, fulvestrant 100
# [23] = hit retest on RPL19A-GFP reporter strain – cell-based, S. cerevisiae, flow cytometry, cherry picks, mother/daughter gates, confirmation (AID 2270;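 active = GFP response below 50% of the DMSO control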); conditions: 3 h, at 10 µM, stronger effect = lower value, 100 = same GFP as DMSO wells
# [24] = yeast TOR pathway reporter LAP4-GFP change – cell-based, cherry picks, flow cytometry, mother/daughter gates, confirmation (AID 2271;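 active = GFP response above 150% of the DMSO control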;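 note: ratio of sample to DMSO plate mean so 100% equals DMSO level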); conditions: S. cerevisiae LAP4-GFP strain, 3 h, at 10 µM, stronger effect = higher value, 100 means same as DMSO control
# [25] = TOR pathway reporter MEP2-GFP, retest of hits – S. cerevisiae, flow cytometry GFP, cherry picks, confirmation (AID 2272;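 active = GFP response above 150% of the DMSO control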;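 note: ratio of well signal to plate DMSO mean so 100% equals DMSO level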); conditions: S. cerevisiae MEP2-GFP strain, 3 h, at 10 µM, stronger effect = higher value
# [26] = yeast AGP1-GFP fluorescence change, single-dose – cell-based, flow cytometry, S. cerevisiae, cherry picks, confirmation (AID 2273;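 active = GFP response above 150% of the DMSO level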;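 note: median GFP channel fluorescence over the whole cell population gate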); conditions: S. cerevisiae AGP1-GFP strain, 3 h, at 10 µM
# [27] = TOR pathway CIT2 reporter hit retest – S. cerevisiae, GFP fusion, cherry picks, mother/daughter gates, confirmation (AID 2274;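 active = GFP response above 150% of the DMSO level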); conditions: S. cerevisiae CIT2-GFP strain, flow cytometry, 3 h, at 10 µM, stronger effect = higher value
# [28] = measured here: daughter cell gate
# [29] = measured here: mother cell gate
# [30] = measured here: daughter cell gate response
# [31] = measured here: mother cell gate response
smiles,measurement,setting,value
O=C(O)/C=C/c1cn(Cc2ccccc2)nc1-c1ccc(Cl)cc1,outcome,[1],inactive
same,"fluorescence, percent of control (lower = inhibition)",[2],34.9%
same,"GTP binding, percent of control",[3],84.9%
same,outcome,[4],inactive
same,outcome,[5],inactive
CC(C)(C)C(=O)OCC1OC(n2cnc(C(N)=O)n2)C(O)C1O (stereo unspecified),outcome,[1],inactive
same,"fluorescence, percent of control (lower = inhibition)",[2],35.8%
same,"GTP binding, percent of control",[3],81.6%
same,outcome,[4],inactive
same,"GTP binding signal, raw median fluorescence (lower = inhibition) (MCF (arbitrary fluorescence units))",[6],266
same,outcome,[5],inactive
COc1cc2c(cc1OC)-c1cc(NC3CCCCCC3)nc(=O)n1CC2,outcome,[1],inactive
same,"fluorescence, percent of control (lower = inhibition)",[2],34.3%
same,"GTP binding, percent of control",[3],69.8%
same,outcome,[4],inactive
same,"GTP binding signal, raw median fluorescence (lower = inhibition) (MCF (arbitrary fluorescence units))",[6],145
same,outcome,[5],inactive
same,percent of DMSO control GFP,[7],100% (inactive)
same,GFP response vs DMSO,[8],100% (inactive)
same,percent response of DMSO control,[9],109% (inactive)
same,GFP response vs DMSO,[10],94.7% (inactive)
same,"GFP response, % of DMSO",[11],95.9% (inactive)
same,double positive events,[12],62.4%
same,vesicle binding response,[12],601% (inactive)
same,inhibition,[13],-22.2% (inactive)
same,superoxide response (% of plate),[14],98.3% (inactive)
same,aptamer binding inhibition,[15],0% (inactive)
same,response,[16],-1.14% (inactive)
same,inhibition,[17],17% (inactive)
same,response,[18],-1.05% (inactive)
same,binding (% of control),[19],107% (inactive)
same,efflux inhibition (fraction of control),[20],0.21 (inactive)
same,inhibition,[21],-6% (inactive)
same,differentiation response,[22],7.09% (inactive)
COCCN(C(=S)Nc1cc(C)ccc1C)C(C)c1cccnc1 (stereo unspecified),outcome,[1],inactive
same,"fluorescence, percent of control (lower = inhibition)",[2],52.6%
same,"GTP binding, percent of control",[3],63.7%
same,outcome,[4],inactive
same,"GTP binding signal, raw median fluorescence (lower = inhibition) (MCF (arbitrary fluorescence units))",[6],212
same,outcome,[5],inactive
CS(=O)(=O)N1N=C(c2ccccc2)CC1c1ccc2c(c1)OCO2 (stereo unspecified),outcome,[1],inactive
same,"fluorescence, percent of control (lower = inhibition)",[2],112%
same,"GTP binding, percent of control",[3],120%
same,outcome,[4],inactive
same,"GTP binding signal, raw median fluorescence (lower = inhibition) (MCF (arbitrary fluorescence units))",[6],247
same,outcome,[5],inactive
same,GFP response vs DMSO,[23],136% (inactive)
same,GFP response vs DMSO,[23]; [28],137%
same,GFP response vs DMSO,[23]; [29],135%
same,GFP response relative to DMSO,[24],449% (active)
same,GFP response relative to DMSO,[24]; [30],466%
same,GFP response relative to DMSO,[24]; [31],439%
same,GFP response vs DMSO,[25],1140% (active)
same,"GFP response, % of DMSO",[26],204% (active)
same,"GFP response, % of DMSO",[27],436% (active)
same,"GFP response, % of DMSO",[27]; [28],437%
same,"GFP response, % of DMSO",[27]; [29],413%
CCN1/C(=C/C=C/C=C/c2sc3ccccc3[n+]2CC)Sc2ccccc21,outcome,[1],inactive
same,"fluorescence, percent of control (lower = inhibition)",[2],1.8%
same,"GTP binding, percent of control",[3],2%
same,"GTP binding, % of control",[4],4.4% [at 3.7 µM] (inactive)
same,"GTP binding signal, raw median fluorescence (lower = inhibition) (MCF (arbitrary fluorescence units))",[6],1.8
same,outcome,[5],inactive
same,double positive events,[12],81.6%
same,vesicle binding response,[12],109% (inactive)
same,superoxide response (% of plate),[14],89.6% (inactive)
same,aptamer binding inhibition,[15],39% (active)
same,response,[16],-16.6% (inactive)
same,inhibition,[17],75.8% (active)
same,response,[18],-3.07% (inactive)
same,binding (% of control),[19],121% (inactive)
same,efflux inhibition (fraction of control),[20],0.73 (active)
same,inhibition,[21],10% (inactive)
same,differentiation response,[22],7.37% (inactive)
CC(C)(C)c1ccc(C(=O)CC(Sc2ccc(Cl)cc2)C(=O)O)cc1 (stereo unspecified),outcome,[1],inactive
same,"fluorescence, percent of control (lower = inhibition)",[2],30.3%
same,"GTP binding, percent of control",[3],79.2%
same,outcome,[4],inactive
same,"GTP binding signal, raw median fluorescence (lower = inhibition) (MCF (arbitrary fluorescence units))",[6],285
same,outcome,[5],inactive
same,GFP response vs DMSO,[23],100% (inactive)
same,GFP response vs DMSO,[23]; [28],97.1%
same,GFP response vs DMSO,[23]; [29],100%
same,GFP response relative to DMSO,[24],120% (inactive)
same,GFP response relative to DMSO,[24]; [30],112%
same,GFP response relative to DMSO,[24]; [31],125%
same,GFP response vs DMSO,[25],101% (inactive)
same,"GFP response, % of DMSO",[26],98.4% (inactive)
same,"GFP response, % of DMSO",[27],79.7% (inactive)
same,"GFP response, % of DMSO",[27]; [28],79.4%
same,"GFP response, % of DMSO",[27]; [29],77.8%
